Results filed as inconclusive are left out. Activity calls are given as the source filed them. Calls follow the shape of the dose curve; as a rule, active = well fitted inhibition curve with a large enough effect; inconclusive = small, poorly fitted or top-dose-only effect; inactive = no such curve, though single readings can be large or run the other way.
Test: Counterscreen for APE1 Inhibitors: Fluorescent Dye Displacement Validation Assay (AID 1707)
Conditions: fluorescent dye displacement from DNA; series mostly up to 57.1 µM
Source text: In order to distinguish true inhibitors of DNA-processing enzymes from promiscuous DNA-binding compounds among screening assay hits, we developed a homogeneous and miniaturized assay based on fluorescent dye displacement test as originally described by Tse and Boger (Accounts of Chemical Research (2004) 37: 61-69). The assay is based on the strong enhancement of fluorescence when Thiazole Orange (ThO) binds to double-stranded DNA: conversely, in the presence of a DNA-binding compound, Thiazole Orange is displaced from the DNA and its fluorescence is reduced.
Buffer. 50 mM Tris-HCl (pH7.5) containing 50mM NaCl, 2 mM MgCl2, and 0.01% Tween-20.
Buffer containing 250 nM ThO in columns 3 and 4 as negative control (no dsDNA).
Reaction mixture: 250 nM ThO and 50 nM dsDNA at final concentration dispensed throughout the plate: in columns 1, 2, 5-48. Column 1 is neutral (100% activity).
5''TAMRA- TC ACC FTC GTA CGA CTC
3'' AG TGG GAG CAT GCT GAG
where F denotes tetrahydrofuran.
Control: Pintool transfer of control compound WB64 (W4761, Sigma-Aldrich) to column 2 of all assay plates as a two-fold 16-point dilution in duplicate (concentration range 5.75 uM - 0.175 nM).
Four uL of reaction mixtures were dispensed to 1536-well Greiner black solid bottom plates. Compounds (23 nL) were transferred […] in order to measure the endpoint fluorescence using 480 nm excitation and 540 nm emission fluorescence protocol.

Compound | outcome
C[C@]12CCC(=O)C=C1CC[C@@H]1[C@@H]2CC[C@@]2(C)[C@H]1CC[C@]2(O)C(=O)CO | inactive
CCCCNC(=O)NS(=O)(=O)c1ccc(C)cc1 | inactive
CCn1nc(C(=O)O)c(=O)c2cc3c(cc21)OCO3 | inactive
COCCc1ccc(OCC(O)CNC(C)C)cc1 (stereo not given) | inactive
CC(C)COCC(CN(Cc1ccccc1)c1ccccc1)N1CCCC1 (stereo not given) | inactive
CNC1(C)C2CCC(C2)C1(C)C (stereo not given) | inactive
CCCN(CCC)C(=O)C(CCC(=O)O)NC(=O)c1ccccc1 (stereo not given) | inactive
CCOC(=O)C1=C(C)NC(C)=C(C(=O)OC)C1c1cccc(Cl)c1Cl (stereo not given) | inactive
CCCNC(C)C(=O)Nc1ccccc1C (stereo not given) | inactive
CC(C)NNC(=O)c1ccncc1 | inactive
CSc1ccc(C(=O)c2[nH]c(=O)[nH]c2C)cc1 | inactive
CCc1c(C)[nH]c2c1C(=O)C(CN1CCOCC1)CC2 (stereo not given) | inactive
CN(C)C/C=C(/c1ccc(Br)cc1)c1cccnc1 | inactive
COc1cc(C(=O)OCCCN2CCCN(CCCOC(=O)c3cc(OC)c(OC)c(OC)c3)CC2)cc(OC)c1OC | inactive
NC(N)=N/N=C/c1c(Cl)cccc1Cl | inactive
Cc1ccc(Cl)c(Nc2ccccc2C(=O)O)c1Cl | inactive
O=C(O)CN(CCN(CC(=O)O)CC(=O)O)CCN(CC(=O)O)CC(=O)O | inactive
CC(=O)OCC1=C(C(=O)O)N2C(=O)[C@@H](NC(=O)Cc3cccs3)[C@H]2SC1 | inactive
CCCCNc1c(C(=O)OCC)c(C)nc2c1cnn2CC | inactive
NC(=O)N1c2ccccc2C=Cc2ccccc21 | inactive

Compound | outcome
CC(C)[N+](C)(CCOC(=O)C1c2ccccc2Oc2ccccc21)C(C)C | inactive
CNCCCN1c2ccccc2CCc2ccccc21 | inactive
CCn1cc(C(=O)O)c(=O)c2cc3c(cc21)OCO3 | inactive
COCCCC/C(=N\OCCN)c1ccc(C(F)(F)F)cc1 | inactive
CN(C)CCCN1c2ccccc2Sc2ccc(C(F)(F)F)cc21 | inactive
CN(C)CC/C=C1\c2ccccc2COc2ccccc21 | inactive
CCC(=O)c1ccc2c(c1)N(CCCN(C)C)c1ccccc1S2 | inactive
CCN(CC)CC(=O)Nc1c(C)cccc1C | inactive
COc1ccc(CN(CCN(C)C)c2ccccn2)cc1 | inactive
CN(C)CCOC(=O)COc1ccc(Cl)cc1 | inactive
CN/C(=C\[N+](=O)[O-])NCCSCc1ccc(CN(C)C)o1 | inactive
Cc1cc(C)c(/C=C2\C(=O)Nc3ccccc32)[nH]1 | inactive
COc1ccc([C@@H]2Sc3ccccc3N(CCN(C)C)C(=O)[C@@H]2OC(C)=O)cc1 | inactive
COCC(=O)O[C@]1(CCN(C)CCCc2nc3ccccc3[nH]2)CCc2cc(F)ccc2[C@@H]1C(C)C | inactive
C[N+](C)(C)CCOC(N)=O | inactive
CC(C)NCC(O)c1cc(O)cc(O)c1 (stereo not given) | inactive
Cc1nnc(SCC2=C(C(=O)O)N3C(=O)[C@@H](NC(=O)Cn4cnnn4)[C@H]3SC2)s1 | inactive
O=C1CC2(CCCC2)CC(=O)N1CCCCN1CCN(c2ncccn2)CC1 | inactive
Nc1nc(N)c2nc(-c3ccccc3)c(N)nc2n1 | inactive
CN(C)C(=O)Oc1ccc[n+](C)c1 | inactive

Source: PubChem BioAssay (NCATS)
